According to paper PMC7862700, “An all-to-all approach to the identification of sequence-specific readers for epigenetic DNA modifications on cytosine”:

How the values were obtained:
Experiment in all cases: DAPPL (digital affinity profiling via proximity ligation, sequencing); 10 mM Tris-HCl pH 7.5, 50 mM NaCl, 1 mM DTT, 4% glycerol, room temperature, 30 min; GST-TFs on glutathione beads, 16-mer random dsDNA library, 0.1% formaldehyde crosslink after washing; high values mean tight binding
FLI1 = target: T1, FLI1 (Homo sapiens, UniProt Q01543 1-452); conditions: protein: recombinant; tags: N-terminal GST; dsDNA, one strand shown
T1 sequence: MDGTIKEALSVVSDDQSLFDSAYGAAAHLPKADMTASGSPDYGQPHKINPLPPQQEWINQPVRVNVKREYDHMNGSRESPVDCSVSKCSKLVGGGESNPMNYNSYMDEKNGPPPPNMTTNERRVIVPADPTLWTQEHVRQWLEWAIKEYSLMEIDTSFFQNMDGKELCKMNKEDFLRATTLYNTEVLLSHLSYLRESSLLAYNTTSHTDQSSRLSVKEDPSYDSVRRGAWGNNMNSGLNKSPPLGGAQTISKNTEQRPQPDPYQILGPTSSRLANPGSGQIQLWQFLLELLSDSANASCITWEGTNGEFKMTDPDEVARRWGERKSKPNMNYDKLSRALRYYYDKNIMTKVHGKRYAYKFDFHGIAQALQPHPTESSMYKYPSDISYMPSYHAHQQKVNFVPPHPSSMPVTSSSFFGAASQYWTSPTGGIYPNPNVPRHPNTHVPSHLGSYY
Procedure, shortened: (§1)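 Pools were built from human transcription factors expressed in yeast as GST fusions, captured on glutathione beads and DNA-barcoded, along with a tag-only sample. Incubation with 200 nmole of a 16-mer random double-stranded DNA library lasted 30 min at room temperature in Tris/NaCl/DTT/glycerol buffer, and was followed by washing, 0.1% formaldehyde crosslinking, proximity ligation, PCR amplification and Illumina NextSeq500 sequencing. Binding signal is the quotient of each hexamer's read frequency for a factor and its frequency for the tag-only sample.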

ELK1 = target: T2, ELK1 (Homo sapiens, UniProt P19419 1-428); conditions: protein: recombinant; tags: N-terminal GST; dsDNA, one strand shown
T2 sequence: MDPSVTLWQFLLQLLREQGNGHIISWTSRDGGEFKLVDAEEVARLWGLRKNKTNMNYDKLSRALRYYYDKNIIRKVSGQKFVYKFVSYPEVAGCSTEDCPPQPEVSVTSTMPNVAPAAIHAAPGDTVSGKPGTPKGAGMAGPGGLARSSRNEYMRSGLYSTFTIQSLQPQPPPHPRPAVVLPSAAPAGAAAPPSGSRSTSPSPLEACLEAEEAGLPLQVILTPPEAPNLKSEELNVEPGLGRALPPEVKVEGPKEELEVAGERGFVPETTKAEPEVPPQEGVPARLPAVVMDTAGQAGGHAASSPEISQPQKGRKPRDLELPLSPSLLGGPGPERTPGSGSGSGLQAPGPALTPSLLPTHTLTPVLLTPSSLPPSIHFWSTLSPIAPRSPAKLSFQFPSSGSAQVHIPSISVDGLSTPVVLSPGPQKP
Procedure, shortened: as §1

GABPA = target: T3, GABPA (Homo sapiens, UniProt Q06546 1-454); conditions: protein: recombinant; tags: N-terminal GST; dsDNA, one strand shown
T3 sequence: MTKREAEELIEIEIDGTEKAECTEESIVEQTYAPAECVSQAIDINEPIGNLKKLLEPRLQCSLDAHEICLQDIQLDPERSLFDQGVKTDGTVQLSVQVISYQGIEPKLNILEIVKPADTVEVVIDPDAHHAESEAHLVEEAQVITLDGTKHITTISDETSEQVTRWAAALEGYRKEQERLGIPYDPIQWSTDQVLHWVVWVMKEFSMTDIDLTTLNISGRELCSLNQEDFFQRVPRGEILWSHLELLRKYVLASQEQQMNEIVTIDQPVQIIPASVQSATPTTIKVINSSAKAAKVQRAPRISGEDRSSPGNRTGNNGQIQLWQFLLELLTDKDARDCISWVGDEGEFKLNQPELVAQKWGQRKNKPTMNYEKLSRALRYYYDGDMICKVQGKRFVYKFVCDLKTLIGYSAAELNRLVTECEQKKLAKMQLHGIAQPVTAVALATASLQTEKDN
Procedure, shortened: as §1

ERG = target: T4, ERG (Homo sapiens, UniProt P11308 1-479); conditions: protein: recombinant; tags: N-terminal GST; dsDNA, one strand shown
T4 sequence: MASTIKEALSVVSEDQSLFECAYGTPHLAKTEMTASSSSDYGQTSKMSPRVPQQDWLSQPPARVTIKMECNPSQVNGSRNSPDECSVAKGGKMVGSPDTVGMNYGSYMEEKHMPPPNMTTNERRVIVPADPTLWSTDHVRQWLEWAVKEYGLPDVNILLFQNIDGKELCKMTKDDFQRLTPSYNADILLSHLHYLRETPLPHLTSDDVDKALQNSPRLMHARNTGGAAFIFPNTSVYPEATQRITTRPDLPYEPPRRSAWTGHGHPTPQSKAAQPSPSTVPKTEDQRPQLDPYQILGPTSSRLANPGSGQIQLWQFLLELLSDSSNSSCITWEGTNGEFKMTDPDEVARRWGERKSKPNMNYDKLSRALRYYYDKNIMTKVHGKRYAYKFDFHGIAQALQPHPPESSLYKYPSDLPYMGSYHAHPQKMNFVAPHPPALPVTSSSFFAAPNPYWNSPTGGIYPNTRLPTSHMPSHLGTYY
Procedure, shortened: as §1

ELF1 = ELF1 (Homo sapiens, UniProt P32519 1-619); conditions: protein: recombinant; tags: N-terminal GST; dsDNA, one strand shown
Sequence of ELF1 (P32519 whole entry): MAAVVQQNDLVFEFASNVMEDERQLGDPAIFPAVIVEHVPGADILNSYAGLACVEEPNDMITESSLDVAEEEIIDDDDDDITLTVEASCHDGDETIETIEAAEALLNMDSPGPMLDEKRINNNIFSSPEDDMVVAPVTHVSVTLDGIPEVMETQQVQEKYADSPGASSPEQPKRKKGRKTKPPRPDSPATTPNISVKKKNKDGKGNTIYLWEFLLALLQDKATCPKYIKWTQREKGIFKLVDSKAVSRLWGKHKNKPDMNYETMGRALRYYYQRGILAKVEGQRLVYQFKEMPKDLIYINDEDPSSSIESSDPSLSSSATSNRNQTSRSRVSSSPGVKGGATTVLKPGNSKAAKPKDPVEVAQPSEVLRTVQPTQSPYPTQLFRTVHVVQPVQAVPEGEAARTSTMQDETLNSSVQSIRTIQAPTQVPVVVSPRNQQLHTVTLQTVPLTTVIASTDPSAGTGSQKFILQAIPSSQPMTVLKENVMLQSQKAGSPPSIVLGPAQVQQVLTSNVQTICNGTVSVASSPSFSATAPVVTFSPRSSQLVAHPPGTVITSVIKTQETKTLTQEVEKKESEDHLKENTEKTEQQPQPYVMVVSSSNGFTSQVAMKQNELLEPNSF
Procedure, shortened: as §1

EHF = target: T5, EHF (Homo sapiens, UniProt Q9NZC4 1-300); conditions: protein: recombinant; tags: N-terminal GST; dsDNA, one strand shown
T5 sequence: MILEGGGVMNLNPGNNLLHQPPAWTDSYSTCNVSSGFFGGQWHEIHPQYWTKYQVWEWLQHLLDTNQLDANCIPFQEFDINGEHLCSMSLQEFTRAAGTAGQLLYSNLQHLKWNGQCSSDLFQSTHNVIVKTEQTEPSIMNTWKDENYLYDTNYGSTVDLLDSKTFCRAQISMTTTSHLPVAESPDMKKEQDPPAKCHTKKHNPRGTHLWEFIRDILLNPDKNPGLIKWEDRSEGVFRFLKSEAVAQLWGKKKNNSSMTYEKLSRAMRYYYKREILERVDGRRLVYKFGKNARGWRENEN
Procedure, shortened: as §1

SPI1 = SPI1 (Homo sapiens, UniProt P17947 1-270); conditions: protein: recombinant; tags: N-terminal GST; dsDNA, one strand shown
Procedure, shortened: as §1

SPIB = SPIB (Homo sapiens, UniProt Q01892 1-262); conditions: protein: recombinant; tags: N-terminal GST; dsDNA, one strand shown
Sequence of SPIB (Q01892 whole entry): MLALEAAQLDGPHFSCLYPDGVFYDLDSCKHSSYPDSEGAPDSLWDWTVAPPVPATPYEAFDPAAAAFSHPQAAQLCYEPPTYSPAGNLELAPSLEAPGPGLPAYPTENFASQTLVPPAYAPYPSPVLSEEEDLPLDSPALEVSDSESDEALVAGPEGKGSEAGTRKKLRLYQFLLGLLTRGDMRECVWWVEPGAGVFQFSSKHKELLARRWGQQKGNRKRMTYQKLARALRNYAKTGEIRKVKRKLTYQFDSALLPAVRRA
Procedure, shortened: as §1

ELK3 = target: T6, ELK3 (Homo sapiens, UniProt P41970 1-407); conditions: protein: recombinant; tags: N-terminal GST; dsDNA, one strand shown
T6 sequence: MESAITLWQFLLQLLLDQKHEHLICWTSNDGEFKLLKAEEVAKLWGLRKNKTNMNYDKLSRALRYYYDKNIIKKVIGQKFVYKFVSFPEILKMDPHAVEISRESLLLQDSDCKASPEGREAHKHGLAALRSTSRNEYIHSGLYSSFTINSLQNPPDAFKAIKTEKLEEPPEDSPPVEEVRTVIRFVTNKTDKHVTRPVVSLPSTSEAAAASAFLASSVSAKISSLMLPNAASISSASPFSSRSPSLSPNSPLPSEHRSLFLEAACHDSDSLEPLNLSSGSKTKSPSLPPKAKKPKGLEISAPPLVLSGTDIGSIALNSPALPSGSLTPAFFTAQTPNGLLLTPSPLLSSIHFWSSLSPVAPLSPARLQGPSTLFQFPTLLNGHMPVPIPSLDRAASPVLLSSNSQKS
Procedure, shortened: as §1

FEV = target: T7, FEV (Homo sapiens, UniProt Q99581 1-238); conditions: protein: recombinant; tags: N-terminal GST; dsDNA, one strand shown
T7 sequence: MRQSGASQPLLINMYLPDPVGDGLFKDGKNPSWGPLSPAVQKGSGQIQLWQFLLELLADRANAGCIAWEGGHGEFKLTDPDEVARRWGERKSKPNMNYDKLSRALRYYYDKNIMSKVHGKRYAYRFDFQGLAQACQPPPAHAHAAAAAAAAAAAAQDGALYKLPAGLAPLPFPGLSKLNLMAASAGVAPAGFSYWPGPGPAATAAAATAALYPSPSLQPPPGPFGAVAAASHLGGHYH
Procedure, shortened: as §1

ETV5 = ETV5 (Homo sapiens, UniProt P41161 1-510); conditions: protein: recombinant; tags: N-terminal GST; dsDNA, one strand shown
Sequence of ETV5 (P41161 whole entry): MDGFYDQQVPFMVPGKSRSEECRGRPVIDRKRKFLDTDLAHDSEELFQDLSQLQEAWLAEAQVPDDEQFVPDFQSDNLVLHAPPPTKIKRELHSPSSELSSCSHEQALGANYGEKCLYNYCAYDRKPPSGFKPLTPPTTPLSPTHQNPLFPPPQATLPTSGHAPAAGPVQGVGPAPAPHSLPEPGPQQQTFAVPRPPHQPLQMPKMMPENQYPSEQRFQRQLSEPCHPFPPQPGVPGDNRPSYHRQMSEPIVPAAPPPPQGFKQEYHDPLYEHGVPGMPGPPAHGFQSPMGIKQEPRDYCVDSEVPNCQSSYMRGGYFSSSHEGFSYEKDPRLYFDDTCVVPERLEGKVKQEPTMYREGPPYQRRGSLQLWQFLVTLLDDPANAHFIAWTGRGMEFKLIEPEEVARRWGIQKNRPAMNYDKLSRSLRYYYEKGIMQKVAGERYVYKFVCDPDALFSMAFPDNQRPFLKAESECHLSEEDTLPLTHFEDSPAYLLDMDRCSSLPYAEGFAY
Procedure, shortened: as §1

HSF1 = HSF1 (Homo sapiens, UniProt Q00613 1-529); conditions: protein: recombinant; tags: N-terminal GST; chain copies: 3; dsDNA, one strand shown
Sequence of HSF1 (Q00613 whole entry): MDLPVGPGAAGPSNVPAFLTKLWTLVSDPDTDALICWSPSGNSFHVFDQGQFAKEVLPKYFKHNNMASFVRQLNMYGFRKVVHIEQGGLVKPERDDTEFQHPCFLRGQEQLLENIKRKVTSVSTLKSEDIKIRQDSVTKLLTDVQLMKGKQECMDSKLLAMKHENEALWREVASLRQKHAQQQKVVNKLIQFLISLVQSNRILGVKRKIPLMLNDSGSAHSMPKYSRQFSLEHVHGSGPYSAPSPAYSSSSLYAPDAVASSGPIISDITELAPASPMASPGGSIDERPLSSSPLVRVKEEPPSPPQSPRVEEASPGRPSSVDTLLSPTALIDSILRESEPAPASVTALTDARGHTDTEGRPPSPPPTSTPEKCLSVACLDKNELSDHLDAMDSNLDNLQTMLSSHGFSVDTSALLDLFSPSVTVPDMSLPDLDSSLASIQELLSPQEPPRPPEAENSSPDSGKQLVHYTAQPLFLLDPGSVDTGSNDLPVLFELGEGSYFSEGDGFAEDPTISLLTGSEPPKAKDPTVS
Procedure, shortened: as §1

SPIC = target: T8, SPIC (Homo sapiens, UniProt Q8N5J4 1-248); conditions: protein: recombinant; tags: N-terminal GST; dsDNA, one strand shown
T8 sequence: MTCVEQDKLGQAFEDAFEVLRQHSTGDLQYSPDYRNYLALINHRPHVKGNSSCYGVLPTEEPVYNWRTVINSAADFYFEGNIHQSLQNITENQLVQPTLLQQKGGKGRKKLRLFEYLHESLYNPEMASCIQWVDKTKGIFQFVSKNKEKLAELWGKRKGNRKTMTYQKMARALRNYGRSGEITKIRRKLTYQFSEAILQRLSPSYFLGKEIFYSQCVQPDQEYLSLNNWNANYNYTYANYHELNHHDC
Procedure, shortened: as §1

ELF4 = ELF4 (Homo sapiens, UniProt Q99607 1-663); conditions: protein: recombinant; tags: N-terminal GST; dsDNA, one strand shown
Sequence of ELF4 (Q99607 whole entry): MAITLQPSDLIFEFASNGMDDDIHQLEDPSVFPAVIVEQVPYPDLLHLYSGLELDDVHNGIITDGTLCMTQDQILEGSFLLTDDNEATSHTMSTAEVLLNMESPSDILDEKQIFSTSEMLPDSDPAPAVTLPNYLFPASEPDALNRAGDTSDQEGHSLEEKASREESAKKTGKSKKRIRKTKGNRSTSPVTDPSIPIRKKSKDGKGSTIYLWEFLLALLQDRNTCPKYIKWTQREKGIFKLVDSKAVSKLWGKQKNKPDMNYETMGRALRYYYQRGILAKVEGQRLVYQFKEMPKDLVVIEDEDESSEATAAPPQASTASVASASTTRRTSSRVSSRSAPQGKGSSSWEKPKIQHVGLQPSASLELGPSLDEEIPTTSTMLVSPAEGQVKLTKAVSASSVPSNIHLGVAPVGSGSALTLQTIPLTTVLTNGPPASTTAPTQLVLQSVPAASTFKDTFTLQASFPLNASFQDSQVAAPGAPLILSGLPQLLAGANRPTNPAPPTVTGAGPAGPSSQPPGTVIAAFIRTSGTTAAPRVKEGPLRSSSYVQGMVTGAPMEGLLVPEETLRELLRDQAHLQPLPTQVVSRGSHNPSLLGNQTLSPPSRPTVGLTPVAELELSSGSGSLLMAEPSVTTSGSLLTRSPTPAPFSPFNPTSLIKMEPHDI
Procedure, shortened: as §1

ELK4 = target: T9, ELK4 (Homo sapiens, UniProt P28324-2 1-405); conditions: protein: recombinant; tags: N-terminal GST; dsDNA, one strand shown
T9 sequence: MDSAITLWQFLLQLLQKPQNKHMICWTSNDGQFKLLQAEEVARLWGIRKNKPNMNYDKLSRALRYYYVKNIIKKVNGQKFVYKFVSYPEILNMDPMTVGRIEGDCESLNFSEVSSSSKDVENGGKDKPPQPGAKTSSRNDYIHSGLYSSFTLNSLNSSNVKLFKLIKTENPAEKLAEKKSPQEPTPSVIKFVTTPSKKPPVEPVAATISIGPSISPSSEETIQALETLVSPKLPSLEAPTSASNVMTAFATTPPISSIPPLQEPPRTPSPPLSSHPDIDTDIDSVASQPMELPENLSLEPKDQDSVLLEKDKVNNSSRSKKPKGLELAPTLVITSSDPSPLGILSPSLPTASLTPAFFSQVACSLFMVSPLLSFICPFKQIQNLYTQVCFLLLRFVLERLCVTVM
Procedure, shortened: as §1

ETV2 = target: T10, ETV2 (Homo sapiens, UniProt O00321 1-342); conditions: protein: recombinant; tags: N-terminal GST; dsDNA, one strand shown
T10 sequence: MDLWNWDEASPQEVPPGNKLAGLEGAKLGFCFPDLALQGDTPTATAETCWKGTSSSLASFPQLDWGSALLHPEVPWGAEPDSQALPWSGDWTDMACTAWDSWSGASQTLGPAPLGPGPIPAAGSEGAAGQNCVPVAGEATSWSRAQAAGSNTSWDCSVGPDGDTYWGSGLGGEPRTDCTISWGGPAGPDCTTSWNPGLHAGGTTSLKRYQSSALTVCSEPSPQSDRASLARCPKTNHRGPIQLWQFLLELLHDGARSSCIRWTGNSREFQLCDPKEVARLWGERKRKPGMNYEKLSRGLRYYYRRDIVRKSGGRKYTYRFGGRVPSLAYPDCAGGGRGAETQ
Procedure, shortened: as §1

ELF3 = target: T11, ELF3 (Homo sapiens, UniProt P78545 1-371); conditions: protein: recombinant; tags: N-terminal GST; dsDNA, one strand shown
T11 sequence: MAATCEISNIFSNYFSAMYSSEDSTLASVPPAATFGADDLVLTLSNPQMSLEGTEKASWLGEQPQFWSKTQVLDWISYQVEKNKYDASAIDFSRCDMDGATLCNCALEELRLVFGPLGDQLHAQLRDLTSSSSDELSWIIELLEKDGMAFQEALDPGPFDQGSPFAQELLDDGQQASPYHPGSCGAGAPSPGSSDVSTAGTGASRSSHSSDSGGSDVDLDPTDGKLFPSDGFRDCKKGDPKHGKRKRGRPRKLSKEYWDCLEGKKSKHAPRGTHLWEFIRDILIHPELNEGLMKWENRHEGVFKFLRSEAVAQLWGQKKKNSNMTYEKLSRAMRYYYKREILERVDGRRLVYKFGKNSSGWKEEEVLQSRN
Procedure, shortened: as §1

CRX = CRX (Homo sapiens, UniProt O43186 1-299); conditions: protein: recombinant; tags: N-terminal GST; dsDNA, one strand shown
Sequence of CRX (O43186 whole entry): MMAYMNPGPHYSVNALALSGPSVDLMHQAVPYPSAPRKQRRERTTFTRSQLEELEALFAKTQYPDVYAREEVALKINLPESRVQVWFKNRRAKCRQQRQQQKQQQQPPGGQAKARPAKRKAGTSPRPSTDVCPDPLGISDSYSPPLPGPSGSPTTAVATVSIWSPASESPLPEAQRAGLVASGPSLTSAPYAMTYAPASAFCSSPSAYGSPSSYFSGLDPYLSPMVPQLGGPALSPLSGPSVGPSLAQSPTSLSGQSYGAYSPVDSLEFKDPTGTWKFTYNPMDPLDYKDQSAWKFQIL
Procedure, shortened: as §1

ETV1 = ETV1 (Homo sapiens, UniProt P50549 1-477); conditions: protein: recombinant; tags: N-terminal GST; dsDNA, one strand shown
Sequence of ETV1 (P50549 whole entry): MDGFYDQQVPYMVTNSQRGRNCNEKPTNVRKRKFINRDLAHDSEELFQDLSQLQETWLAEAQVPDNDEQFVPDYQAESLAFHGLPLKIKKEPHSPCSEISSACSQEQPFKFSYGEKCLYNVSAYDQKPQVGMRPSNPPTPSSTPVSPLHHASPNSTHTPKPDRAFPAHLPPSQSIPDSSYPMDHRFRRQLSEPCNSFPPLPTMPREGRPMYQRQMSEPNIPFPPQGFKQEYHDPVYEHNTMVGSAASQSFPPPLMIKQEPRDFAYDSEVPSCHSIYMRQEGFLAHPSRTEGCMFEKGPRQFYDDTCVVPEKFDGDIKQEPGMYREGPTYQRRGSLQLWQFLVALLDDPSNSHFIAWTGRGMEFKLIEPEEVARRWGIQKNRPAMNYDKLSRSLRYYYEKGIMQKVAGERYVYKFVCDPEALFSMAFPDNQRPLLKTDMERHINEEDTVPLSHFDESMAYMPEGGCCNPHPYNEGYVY
Procedure, shortened: as §1

Sequence: TCCGTA
- binding signal (FLI1): 1.57 fold enrichment (6-mer frequency, TF over GST control)
- binding signal (ELK1): 1.63 fold enrichment (6-mer frequency, TF over GST control)
- binding signal (GABPA): 1.59 fold enrichment (6-mer frequency, TF over GST control)
- binding signal (ERG): 1.52 fold enrichment (6-mer frequency, TF over GST control)
- binding signal (ELF1): 1.59 fold enrichment (6-mer frequency, TF over GST control)
- binding signal (EHF): 1.6 fold enrichment (6-mer frequency, TF over GST control)
- binding signal (SPI1): 1.69 fold enrichment (6-mer frequency, TF over GST control)
- binding signal (SPIB): 1.58 fold enrichment (6-mer frequency, TF over GST control)
- binding signal (ELK3): 1.62 fold enrichment (6-mer frequency, TF over GST control)
- binding signal (FEV): 1.43 fold enrichment (6-mer frequency, TF over GST control)
- binding signal (ETV5): 1.62 fold enrichment (6-mer frequency, TF over GST control)
- binding signal (HSF1): 1.1 fold enrichment (6-mer frequency, TF over GST control)
- binding signal (SPIC): 1.56 fold enrichment (6-mer frequency, TF over GST control)
- binding signal (ELF4): 1.47 fold enrichment (6-mer frequency, TF over GST control)
- binding signal (ELK4): 1.6 fold enrichment (6-mer frequency, TF over GST control)
- binding signal (ETV2): 1.63 fold enrichment (6-mer frequency, TF over GST control)
- binding signal (ELF3): 1.47 fold enrichment (6-mer frequency, TF over GST control)
- binding signal (CRX): 1.21 fold enrichment (6-mer frequency, TF over GST control)
- binding signal (ETV1): 1.47 fold enrichment (6-mer frequency, TF over GST control)
